Our source for the composite z-score and z-score values is PubChem BioAssay.

Molecules are shown by their SMILES. Calls of active or inactive are those of the source.

Experiment [1] relates to Plasmodium falciparum Sir2 (PF13_0152, Sir2A). Nature of the experiment: Plasmodium falciparum Sir2A binding compounds – biochemical, small-molecule microarray, 635 nm fluorescence, primary screen (AID 1098).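 Further: score merges spot fluorescence intensity with its signal-to-noise ratio.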 As to conditions: fluorescence 635 nm, higher = more signal.
Experiment [2] is described as follows: probe aDKK1 binding to arrayed compounds – biochemical, biotinylated probe, 635/667 nm fluorescence, primary screen (AID 1099).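 Further: score merges 667nm spot fluorescence with signal to noise across triplicate slides; reference of the scale not given here.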 The settings on record: small-molecule microarray, higher = more signal.
Experiment [3] in a line: probe aCHRDL2 binding to arrayed compounds – biochemical, biotinylated probe, 635/667 nm fluorescence, primary screen (AID 1100). The settings on record: small-molecule microarray, higher = more signal.
Experiment [4] can be described thus: change in splice reporter luminescence, either direction, cell-based, HEK293, spliceosome inhibition project, primary screen (AID 1101).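 Further: HEK293 cells carrying a splicing-competent luciferase reporter gene; test concentration not given here.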 As to conditions: HEK293 splicing luciferase reporter, 24 h, higher = more signal, called active from +8 up or from −8 down. (Reporter assays use an easily measured gene product as a stand-in for the process of interest.)
In experiment [5] the target is Fibroblast growth factor 10 (Homo sapiens) (UniProt O15520). Put plainly: compounds binding fibroblast growth factor 10 – biochemical, small-molecule microarray, 635 nm fluorescence, primary screen (AID 1102). As to conditions: FGF10 binding, fluorescence 635 nm, higher = more signal.
In experiment [6] the test system is glycogen synthase kinase-3 (GSK3A per assay name; protocol says GSK3B). Put plainly: compounds binding glycogen synthase kinase-3 – biochemical, small-molecule microarray, 635 nm fluorescence, GSK3A, primary screen (AID 1103). Further: the record names both GSK3A and GSK3B. As to conditions: fluorescence 635 nm, higher = more signal.
The target of experiment [7] is Epidermal growth factor receptor (Homo sapiens) (UniProt P00533). Put plainly: compounds binding epidermal growth factor receptor – biochemical, small-molecule microarray, 635 nm fluorescence, primary screen (AID 1104).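 Further: score merges 667 nm emission intensity with spot signal to noise over triplicate slides.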 The settings on record: EGFR binding, higher = more signal.
Experiment [8] addresses Follistatin-related protein 3 (Homo sapiens) (UniProt O95633). Nature of the experiment: compounds binding follistatin-related protein 3 – biochemical, small-molecule microarray, 635 nm fluorescence, primary screen (AID 1105).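 Further: score merges emission near 667 nm and signal to noise per printed spot across three slides.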 The settings on record: FSTL3 binding, higher = more signal.
Experiment [9] concerns the target Dickkopf-related protein 1 (Homo sapiens) (UniProt O94907). Put plainly: small molecules binding DKK1 protein – biochemical, small-molecule microarray, 635 nm fluorescence scan, primary screen (AID 1106).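 Further: score merges emission near 667 nm with signal to noise over three replicate slides.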 The settings on record: higher = more signal.
For experiment [10], the system named is Inhibin beta A chain (activin A). Nature of the experiment: small molecules binding activin A – biochemical, small-molecule microarray, 635 nm fluorescence scan, primary screen (AID 1107).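 Further: mouse activin A protein probed at 4.33 µg/mL on printed slides; score merges bound-protein fluorescence near 667 nm with spot signal-to-noise.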 As to conditions: INHBA, higher = more signal.

Dickkopf-related protein 1 (Homo sapiens), sequence (O94907 whole entry, looked up): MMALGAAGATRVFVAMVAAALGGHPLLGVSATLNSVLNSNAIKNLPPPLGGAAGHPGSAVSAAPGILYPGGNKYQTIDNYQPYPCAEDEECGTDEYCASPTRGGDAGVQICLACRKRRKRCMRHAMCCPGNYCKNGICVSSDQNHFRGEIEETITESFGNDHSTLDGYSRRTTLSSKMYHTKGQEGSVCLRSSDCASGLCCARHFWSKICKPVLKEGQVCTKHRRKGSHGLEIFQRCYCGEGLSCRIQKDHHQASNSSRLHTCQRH
Epidermal growth factor receptor (Homo sapiens), sequence (P00533 whole entry, looked up): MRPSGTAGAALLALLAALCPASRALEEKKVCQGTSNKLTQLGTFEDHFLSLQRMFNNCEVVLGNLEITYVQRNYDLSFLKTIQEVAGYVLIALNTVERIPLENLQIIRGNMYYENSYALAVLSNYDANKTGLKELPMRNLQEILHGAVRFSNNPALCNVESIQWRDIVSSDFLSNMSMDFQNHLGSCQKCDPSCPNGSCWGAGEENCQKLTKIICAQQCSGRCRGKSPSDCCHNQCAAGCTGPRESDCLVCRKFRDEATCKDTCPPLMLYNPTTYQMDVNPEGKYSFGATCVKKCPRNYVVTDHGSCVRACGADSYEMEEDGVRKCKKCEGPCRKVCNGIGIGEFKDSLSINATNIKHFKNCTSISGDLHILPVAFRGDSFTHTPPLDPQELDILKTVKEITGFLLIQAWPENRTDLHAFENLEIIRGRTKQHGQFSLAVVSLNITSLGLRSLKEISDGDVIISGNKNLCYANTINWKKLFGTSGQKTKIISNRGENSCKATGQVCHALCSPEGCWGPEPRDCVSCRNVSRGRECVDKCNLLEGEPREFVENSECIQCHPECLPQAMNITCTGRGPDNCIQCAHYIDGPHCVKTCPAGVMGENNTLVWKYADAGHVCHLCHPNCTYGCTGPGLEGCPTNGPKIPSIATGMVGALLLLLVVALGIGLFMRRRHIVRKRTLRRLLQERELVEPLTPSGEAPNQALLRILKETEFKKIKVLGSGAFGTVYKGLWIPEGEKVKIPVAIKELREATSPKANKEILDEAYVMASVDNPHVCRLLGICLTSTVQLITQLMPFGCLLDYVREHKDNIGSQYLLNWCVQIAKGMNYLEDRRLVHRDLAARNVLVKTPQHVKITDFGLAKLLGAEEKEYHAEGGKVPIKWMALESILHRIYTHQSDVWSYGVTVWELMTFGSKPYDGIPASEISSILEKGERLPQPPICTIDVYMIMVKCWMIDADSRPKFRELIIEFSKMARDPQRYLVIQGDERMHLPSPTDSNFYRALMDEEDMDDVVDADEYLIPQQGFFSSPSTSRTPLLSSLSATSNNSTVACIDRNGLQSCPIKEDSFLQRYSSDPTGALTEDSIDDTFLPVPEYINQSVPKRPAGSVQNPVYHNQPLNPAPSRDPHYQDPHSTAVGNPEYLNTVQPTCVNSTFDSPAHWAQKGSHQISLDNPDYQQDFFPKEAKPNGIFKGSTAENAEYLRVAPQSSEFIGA
Follistatin-related protein 3 (Homo sapiens), sequence (O95633 whole entry, looked up): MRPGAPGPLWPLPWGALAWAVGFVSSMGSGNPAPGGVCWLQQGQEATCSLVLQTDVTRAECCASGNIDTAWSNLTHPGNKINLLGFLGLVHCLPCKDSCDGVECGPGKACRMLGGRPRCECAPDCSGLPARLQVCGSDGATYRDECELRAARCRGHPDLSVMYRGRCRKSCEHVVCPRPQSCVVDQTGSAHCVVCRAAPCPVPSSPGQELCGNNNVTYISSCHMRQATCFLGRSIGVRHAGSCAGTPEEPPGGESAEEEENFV
Fibroblast growth factor 10 (Homo sapiens), sequence (O15520 whole entry, looked up): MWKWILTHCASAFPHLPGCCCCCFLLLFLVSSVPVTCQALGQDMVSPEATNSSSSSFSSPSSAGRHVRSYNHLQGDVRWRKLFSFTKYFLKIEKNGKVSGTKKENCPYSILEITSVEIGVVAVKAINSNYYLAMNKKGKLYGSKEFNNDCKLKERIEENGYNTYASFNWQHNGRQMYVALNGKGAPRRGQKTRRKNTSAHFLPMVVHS

Turning to `CC[C@H]1C2=C3C(CC[C@H]4C(OCc5ccc(F)cc5C(F)(F)F)OC[C@](C)([C@@H]34)N(C(=O)OC(C)(C)C)C2)C2COC(=O)OCC21` (stereo not given in full), the composite z-score in experiment [1] was 0.282; in experiment [2], 0.817; in [3] it was 1.12; in experiment [5], -0.0217; in experiment [6], 0.737; in experiment [7] it was 0.128. In addition, the values for the composite z-score in experiment [8], in [9] and in experiment [10] were 0.719, -1.02 and 1.06, respectively. Also, the z-score in [4] is -0.499 (inactive).

`O=C(CCCCCCC(=O)Nc1ccccc1)N/N=C/c1ccccc1`: the composite z-score was 0.45 in experiment [1]; -0.176 in experiment [2]; -0.311 in experiment [3]; -0.136 in experiment [5]; -0.401 in experiment [6]; 0.0504 in [7]. Besides, the figures for the composite z-score in experiment [8], in experiment [9] and in [10] were -0.41, 0.328 and 0.18, respectively. Besides, the z-score in experiment [4] is -0.519 (inactive).

For the compound `CC(C)C(=C=CC[C@@H](O)c1ccccc1OCCO)C[C@@H](O)COCc1ccccc1`, the composite z-score in experiment [1] was 1.23; in experiment [2], 0.469; in [3], 0.264; in experiment [5] it was 1.35; in experiment [6], -0.0582; in experiment [7], 0.22. In addition, the composite z-score is 0.589 in experiment [8], -0.691 in [9] and 1.35 in experiment [10]. The z-score in [4] is -2.12 (inactive).

Regarding `Cc1ccc(S[C@]2(C(=O)NC3CC3)CC(=O)N(Cc3ccccc3Cl)[C@@H]2c2ccc(CO)cc2I)cc1`, the composite z-score is 1.35 in [1]; 0.633 in [2]; 0.873 in experiment [3]; 1.4 in experiment [5]; 1.27 in [6]; -0.172 in [7]. For the same compound, the figures for the composite z-score in [8], in [9] and in [10] were 0.41, 0.122 and 1.03, respectively. In experiment [4], the z-score was -0.447 (inactive).

As for `NC(=O)N1C(=O)C2C(C1=O)C1C=C(CCCO)C2C(c2cccs2)N1Cc1cc2c(cc1Br)OCO2` (stereo not given), the composite z-score was 0.884 in experiment [1]; -0.198 in experiment [2]; 0.229 in experiment [3]; -0.284 in experiment [5]; -0.0207 in experiment [6]; -0.495 in experiment [7]. For the same compound, the results for the composite z-score in [8], in [9] and in experiment [10] were -0.289, -0.756 and 0.975, respectively. Besides, in [4], the z-score was 0.701 (inactive).

For `C=CCN1C(=O)[C@@]2(O[C@@H](CCO)[C@H]([Si](C)(C)c3ccc(OC)cc3)[C@H]2C)c2cc(N3C(=O)c4ccccc4Oc4ccccc43)ccc21`, the composite z-score in experiment [1] was 1.07; in experiment [2] it was -0.0987; in experiment [3], 0.0272; in experiment [5] it was 0.916; in experiment [6], -0.229; in experiment [7], -0.262. Moreover, the composite z-score in experiment [8] was -0.0233; in experiment [9], 0.0911; in experiment [10] it was 0.0761. In addition, the z-score in [4] was -3.3 (inactive).

Consider `CCOC(=O)C[C@H]1[C@H](OC(=O)Cc2ccc3c(c2)OCO3)[C@@H](NC(=O)C2CCCCC2)c2cc(OCCCO)ccc2N1C(=O)c1ccc2ccccc2n1`, for which the composite z-score was 0.774 in [1]; 0.034 in [2]; -0.529 in [3]; 1.47 in experiment [5]; 0.72 in experiment [6]; 0.713 in [7]. Moreover, the composite z-score in experiment [8] was found to be 1.18; in experiment [9] it was 1.65; in [10], 0.0341. Further, in [4], the z-score was -1.49 (inactive).

As to `C=C(COC)/C(=C/C[C@@H](OC(=O)c1ccncc1)c1ccc(CO)o1)c1cnc2ccccc2c1`, the composite z-score is 1.06 in [1]; -0.182 in experiment [2]; -0.386 in experiment [3]; 1.59 in [5]; 1.35 in experiment [6]; 1.59 in experiment [7]. The figures for the composite z-score in experiment [8], in [9] and in experiment [10] were 1.57, 1.2 and 1.87, respectively. The z-score in [4] was 0.773 (inactive).

On to `NCCCCCNC(=O)[C@@H]1C[C@@H]2C(=O)N[C@@H](CCCCN)C(=O)N2[C@@H]1c1cccc(OCCO)c1`, for which the composite z-score was 0.858 in experiment [1]; 1.24 in experiment [2]; 0.826 in [3]; 0.699 in experiment [5]; 0.642 in experiment [6]; -0.0511 in experiment [7]. Moreover, the composite z-score in [8] is 1.44; in experiment [9], 0.969; in [10], 0.428. The z-score in [4] was -0.107 (inactive).

On to `C=C[C@@H](C)[C@H](OC(=O)Nc1ccc(SC)cc1)c1ccc(OCCO)cc1`, for which the composite z-score in experiment [1] is -0.435; in experiment [2], -0.0748; in experiment [3], 0.626; in experiment [5] it was -0.553; in experiment [6] it was -1.14; in experiment [7], -0.541. For the same compound, the composite z-score is -0.138 in experiment [8], -0.773 in experiment [9] and -0.0131 in [10]. For the same compound, in experiment [4], the z-score is -1.91 (inactive).

`C=CCOC(=O)[C@@H]1[C@H]2C(=O)O[C@H](c3ccccc3)[C@H](c3ccccc3)N2[C@H](c2ccc(OCCOC(=O)[C@H]3C[C@H]4C(=O)N[C@@H](CC(C)C)C(=O)N4[C@H]3c3ccc(O)cc3)cc2)[C@@]12C(=O)Nc1ccc(I)cc12`: the composite z-score is 1.25 in experiment [1]; 0.198 in [2]; -0.093 in experiment [3]; 1.4 in experiment [5]; 1.32 in [6]; 1.08 in [7]. Moreover, the composite z-score turned out to be 1.51 in experiment [8], 0.931 in experiment [9] and 0.463 in experiment [10]. In addition, in experiment [4], the z-score is 0.242 (inactive).

Turning to `CC(=O)NCCCC[C@@H]1NC(=O)[C@@H]2C[C@H](C(=O)O)[C@H](c3ccc(O)cc3)N2C1=O`, the composite z-score was 1.66 in experiment [1]; -0.106 in experiment [2]; 1.06 in experiment [3]; -0.947 in [5]; -1.18 in experiment [6]; -1.7 in [7]. The composite z-score is -1.98 in experiment [8], -1.46 in experiment [9] and -2.08 in [10]. For the same compound, the z-score in experiment [4] is -0.905 (inactive).

For the compound `O=C(O)[C@]1(Cc2ccccc2)N=C(c2ccc(OCCCO)cc2)O[C@@H]1c1ccccc1`, the composite z-score in [1] is 0.122; in experiment [2], 0.568; in [3], 0.926; in [5] it was -0.74; in [6], -1.23; in [7], -0.856. Moreover, the composite z-score was -1.07 in [8], -1.16 in experiment [9] and 0.848 in experiment [10]. In addition, the z-score in experiment [4] is 0.771 (inactive).

On to `C=CCOC(=O)[C@H]1[C@@H]2C(=O)O[C@@H](c3ccccc3)[C@@H](c3ccccc3)N2[C@@H](c2ccc(OCCOC(=O)[C@H]3C[C@H]4C(=O)N[C@@H](Cc5ccccc5)C(=O)N4[C@H]3c3cccc(OCCO)c3)cc2)[C@]12C(=O)Nc1ccc(I)cc12`, for which the composite z-score in experiment [1] was 1.12; in [2], -0.298; in experiment [3], -0.0762; in experiment [5], 1.24; in [6], 1.28; in experiment [7], 0.536. Also, the composite z-score in experiment [8] was found to be 1.29; in experiment [9], 0.759; in experiment [10] it was 0.17. Also, in [4], the z-score is 0.959 (inactive).

Regarding `C=C(COC)/C(=C/C[C@@H](OC(=O)c1ccncc1)c1cccc(OCCO)c1)c1cnc2ccccc2c1`, the composite z-score was -0.0365 in experiment [1]; 0.432 in experiment [2]; 0.347 in experiment [3]; 1.48 in experiment [5]; 1.3 in experiment [6]; 1.65 in experiment [7]. Also, the composite z-score in [8] came out at 1.65; in experiment [9] it was 0.769; in experiment [10], 1.81. Moreover, the z-score in experiment [4] is -1.36 (inactive).

With `O=C1c2ccccc2[C@](Cc2ccccc2I)(C(=O)NCc2ccccc2)[C@H](c2ccc(CO)cc2)N1C1CCCCC1`, the composite z-score in experiment [1] stood at 0.851; in experiment [2] it was 0.969; in [3], 0.357; in experiment [5] it was 1.37; in experiment [6], 1.08; in experiment [7], 0.228. Besides, the composite z-score in experiment [8] was found to be 1.08; in experiment [9], 0.837; in experiment [10] it was 0.958. Moreover, the z-score in experiment [4] was -0.216 (inactive).

For the compound `COc1cc2c(cc1OC)CN(C(=O)[C@H]1[C@@H]3C(=O)O[C@@H](c4ccccc4)[C@@H](c4ccccc4)N3[C@@H](c3ccc(OCCO)cc3)[C@]13C(=O)Nc1ccc(C#CC4(O)CCCCCC4)cc13)CC2`, the composite z-score in experiment [1] was found to be 1.09; in [2], 1.59; in [3], 0.623; in [5], 1.12; in experiment [6], 1.31; in experiment [7], 1.02. The values for the composite z-score in experiment [8], in [9] and in experiment [10] were 1.33, 1.31 and 1.07, respectively. In addition, in experiment [4], the z-score is 0.415 (inactive).
